# Most compounds without a hit are left out; they make up all but 7.9% or so of the library.
# Shh pathway inh – blocks Sonic Hedgehog signaling | inhibition, % (concentration not given with the values) | 2.1% of 22,000 active | Shh-LIGHT2 Gli-luciferase reporter, 30 h;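 active = mean inhibition across valid replicates above about 65%, limit read from the data; inconclusive = mean under the limit, yet half or more replicates past it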;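 note: pathway switched on by Shh-conditioned medium diluted 1 in 25 in low serum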
# NOMO-1 viab – STK33 inhibitor candidate reducing NOMO-1 cell viability | 7.5% of 37,000 active | inhibition, % (test concentration not listed) | NOMO-1 AML viability, CellTiter-Glo luminescence, 72 h; in the data active = inhibition above about 80%; inconclusive = no clear call, values can overlap the other calls
# PD-1 reverse act – reversal of PD-1 mediated T-cell inhibition. activation, % (test concentration not listed). primary human CD4 T cells, PD-L1 beads, CellTiter-Glo 96 h. 29,000 tested, under 10 active; call rule not given here;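 note: 0% = median vehicle wells and 100% = positive control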
# MITF inhib – MITF inhibition. TRPM1 promoter luciferase, luminescence, 24 h. inhibition, % (test concentration not listed). AID 2240. 0.28% of 37,000 active; in the data active = inhibition above about 85%; inconclusive = no clear call, values can overlap the other calls; inactive = below about 68%;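 note: human melanocyte line stably carrying TRPM1 promoter luciferase reporter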
# * hit, by the source's call; ? = inconclusive; . = not tested or not shown.
SMILES,Shh pathway inh,NOMO-1 viab,PD-1 reverse act,MITF inhib
Cc1ccc(S(=O)(=O)Nc2ccc3c(c2)CC(=O)N([C@@H](C)CO)C[C@H](C)[C@@H](CN(C)CC2CCCCC2)O3)cc1,8.7,?,-2.0,14.9
CC(C)NC(=O)Nc1cccc2c1O[C@@H](CN(C)S(=O)(=O)c1ccc(Cl)cc1)[C@@H](C)CN([C@@H](C)CO)C2=O,95.6*,9.1,0.0,16.3
CC1CC(=O)c2c(ccc3c2C(=O)c2cccc(O)c2C3O)C1 (stereo unspecified),-10.3,117.5*,-7.1,4.5
COc1cc(NC(=O)Cn2nc(C(F)(F)F)c(Cl)c2C)cc([N+](=O)[O-])c1,.,114.0*,-6.3,58.2
CCC(=O)OC1(C(=O)CCl)[C@@H](C)C[C@H]2[C@@H]3CCC4=CC(=O)C=C[C@]4(C)[C@@]3(F)[C@@H](O)C[C@@]21C (stereo partly specified),50.2,23.1,.,-30.5
C[C@@H]1CN([C@@H](C)CO)C(=O)c2cccc(NC(=O)Nc3ccc(F)cc3)c2O[C@H]1CN(C)Cc1ccc(C(=O)Nc2ccccc2N)cc1,.,125.1*,-6.0,8.0
C[C@@H]1CN([C@@H](C)CO)C(=O)c2cc(NS(=O)(=O)c3cccs3)ccc2O[C@@H]1CN(C)Cc1ccc(-c2ccccc2)cc1,35.6,90.9*,0.6,19.1
C[C@H]1CN([C@@H](C)CO)C(=O)Cc2cc(NS(=O)(=O)c3ccc(Cl)cc3)ccc2O[C@H]1CN(C)CC1CC1,.,9.1,0.9,-7.5
O=c1c2ccccc2c(C=Nc2cccc(C(F)(F)F)c2)c(O)n1-c1ccccc1,4.0,106.5*,-0.5,-3.2
O=C(CSc1nnc(-c2ccncc2)n1-c1ccc(F)cc1)c1ccc(Cl)cc1,.,11.7,-3.0,-7.5
N#CCSc1nc2cc(C(=O)NCc3ccccc3)ccc2c(=O)n1CCc1ccccc1,-20.7,?,1.2,-0.1
N#C/C(=C\c1cc(Cl)cc(Cl)c1)c1cccnc1,73.4*,83.3*,-2.8,1.9
C[C@@H]1CN([C@@H](C)CO)C(=O)c2cccc(NC(=O)c3ccc(-c4nccs4)cc3)c2O[C@H]1CN(C)Cc1ccc(C(=O)Nc2ccccc2N)cc1,.,126.1*,-0.7,37.6
O=C(CSc1nnc(-c2ccc(Cl)cc2)o1)N1c2ccccc2Sc2ccccc21,.,11.6,2.4,9.0
COc1ccc(NC(=O)Nc2ccc3c(c2)CC(=O)N([C@H](C)CO)C[C@@H](C)[C@@H](CN(C)Cc2ccc(C(=O)Nc4ccccc4N)cc2)O3)cc1,.,89.6*,-1.4,-14.3
C[C@@H]1CN([C@@H](C)CO)C(=O)c2cc(NC(=O)Nc3ccc(C(F)(F)F)cc3)ccc2O[C@H]1CN(C)CC1CCCCC1,25.8,117.6*,-5.9,-14.2
O=C(COc1ccccc1[N+](=O)[O-])Nc1ccc2oc(-c3ccc(Cl)cc3)nc2c1,.,-1.9,3.8,-37.3
CCOC(=O)CC(c1ccccc1)S(=O)(=O)O (stereo unspecified),.,6.9,.,-4.9
C[C@H]1CN([C@@H](C)CO)C(=O)Cc2cc(NC(=O)Cc3cn(C)c4ccccc34)ccc2O[C@H]1CN(C)Cc1ccc(C(=O)Nc2ccccc2N)cc1,.,120.1*,-2.3,19.2
C=CCNC1=C2C[C@@H](C)C[C@H](OC)[C@H](O)[C@@H](C)/C=C(\C)[C@H](OC(N)=O)[C@@H](OC)C=C/C=C(/C)C(=O)NC(=CC1=O)C2=O,107.5*,119.0*,.,15.4
COc1ccc(NC(=O)Nc2ccc3c(c2)CC(=O)N([C@@H](C)CO)C[C@H](C)[C@@H](CN(C)S(=O)(=O)c2ccc(Cl)cc2)O3)cc1,74.1*,28.9,-1.2,9.1
CN(CC(=O)Nc1ccccc1C(N)=O)S(=O)(=O)c1ccc(Br)cc1,.,-19.2,0.0,0.5
C[C@@H]1CN([C@H](C)CO)C(=O)Cc2cc(NC(=O)CCC(F)(F)F)ccc2O[C@@H]1CN(C)Cc1ccc(Oc2ccccc2)cc1,?,83.6*,-6.0,36.5
C/C1=C/C[C@]2(C)C(=O)C(=O)C([C@H](C)CO)[C@H]2C/C=C(/C)[C@@H](O)CC/C(C)=C\CC1 (stereo partly specified),4.4,28.9,-2.6,-18.8
CC(=O)NC(=O)C1C=C2C=CC=CC2OC1=Nc1ccc(C(F)(F)F)cc1 (stereo unspecified),-40.8,4.2,0.5,2.2
C[C@H](CO)N1C[C@H](C)[C@@H](CN(C)Cc2ccc(C(F)(F)F)cc2)Oc2ccc(NS(=O)(=O)c3ccc(Cl)cc3)cc2C1=O,12.6,67.9,-5.9,30.8
C[C@@H]1CN([C@H](C)CO)C(=O)c2cc(NC(=O)CCCCCC(=O)Nc3ccccc3N)ccc2O[C@H]1CN(C)Cc1ccc(-c2ccccc2)cc1,.,68.7,0.6,-0.1
C[C@@H]1CN([C@@H](C)CO)C(=O)c2cccc(NC(=O)NC3CCCCC3)c2O[C@H]1CN(C)Cc1ccc(C(F)(F)F)cc1,-33.7,92.6*,-6.8,21.0
C[C@H]1CN([C@@H](C)CO)C(=O)Cc2cc(NC(=O)c3ccncc3)ccc2O[C@@H]1CN(C)Cc1ccc(C(=O)Nc2ccccc2N)cc1,.,32.4,0.4,-19.2

# Source: PubChem BioAssay
